# In PubChem BioAssay (Tox21):
# Activity calls are given as the source filed them. Calls come from the whole dose curve; as a rule, active = well fitted curve in the direction sought with a large enough effect in the repeat runs; inconclusive = weak or mixed curves; inactive = flat fitted curve, though single readings scatter.
# Assay: qHTS assay to test for compound auto fluorescence at 590 nm (red) in HEK293 cell free culture (AID 720683)
# Conditions: cell-free medium autofluorescence, Ex540/Em590 red; series mostly up to 91.3 µM; fluorescence, % of fluorescent control: at the top concentration
# Outline: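 Tox21 10K library compounds were pinned into cell-free DMEM with 10% FBS and fluorescence was read at excitation 540 nm. Activity is expressed as Rose Bengal sodium equivalency.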
# % is set by controls: 0 for no effect and ±100 for the full control effect.
SMILES,"fluorescence, % of fluorescent control",outcome
CC(=O)OCC(=O)[C@@]1(O)CC[C@H]2[C@@H]3CCC4=CC(=O)C=C[C@]4(C)[C@H]3[C@@H](O)C[C@@]21C,0.015% [at 46 µM] (inactive),
CCCCC(CC)CCC(CC(C)C)OS(=O)(=O)O (stereo not drawn),,inactive
C=C(C)C(=O)OCCCC,0.077% [at 95.7 µM] (inactive),
CC(C)C(C)C,-0.816% (inactive),
CC(=O)Oc1ccc(C(C)=O)cc1,0.0522% [at 95.7 µM] (inactive),
CCCCCCCCC1CO1 (stereo not drawn),0.0993% [at 95.7 µM] (inactive),
CC(C)c1cc(C(C)C)cc(C(C)C)c1,0.136% (inactive),
C=CC(=O)OCC[N+](C)(C)C,-0.0113% (inactive),
CN(C)c1cc(NC(=O)CNC(C)(C)C)c(O)c2c1C[C@H]1C[C@H]3[C@H](N(C)C)C(=O)C(C(N)=O)=C(O)[C@@]3(O)C(=O)C1=C2O,0.0281% [at 46 µM] (inactive),
CC1(C)C(=O)C(C)(C)C1=O,-0.435% (inactive),
CCCCCC(CC)OC(=O)CCCOc1ccc(Cl)cc1Cl (stereo not drawn),-0.0392% (inactive),
Cc1ccc2ccccc2n1,0.219% (inactive),
C=CCON/C(CCC)=C1\C(=O)CC(C)(C)C(C(=O)OC)=C1O,0.0656% (inactive),
CCCCCCC(O)CO (stereo not drawn),-0.0466% (inactive),
Cc1ccc(O)c([N+](=O)[O-])c1,-0.562% [at 95.7 µM] (inactive),
CCCCCC(=O)CC,-0.043% [at 95.7 µM] (inactive),
O=C1c2ccccc2C(=O)N1CO,-0.186% [at 95.7 µM] (inactive),
CN(C)CCC[C@@]1(c2ccc(F)cc2)OCc2cc(C#N)ccc21,-0.119% [at 46 µM] (inactive),

SMILES,"fluorescence, % of fluorescent control",outcome
CC(C)C[P+](C)(CC(C)C)CC(C)C,-0.0134% (inactive),
C=COCCCCO,-0.467% (inactive),
O=C(O)Cc1c(Cl)ccc(Cl)c1Cl,-0.0455% (inactive),
CC(O)C(CO)C(C)O (stereo not drawn),0.0225% [at 95.7 µM] (inactive),
CCOC(=O)CC,0.0278% (inactive),
O=C1CC2(CCCC2)CC(=O)N1CCNCC1COc2ccccc2O1 (stereo not drawn),-0.238% [at 46 µM] (inactive),
CCC(=O)OCCOc1ccccc1,-0.0545% (inactive),
CC1=C(O)C(=O)CO1,-0.0695% (inactive),
CC[N+](C)(CC)CC,0.0101% (inactive),
O=C(OOC(=O)c1ccccc1)c1ccccc1,0.0834% [at 46 µM] (inactive),
CCCCC(CC)COC(=O)CC#N (stereo not drawn),-0.0456% (inactive),
O=S(=O)(O)c1cc(I)c(O)c2ncccc12,-0.515% [at 46 µM] (inactive),
Cc1nc2ccc(Cl)cc2[nH]1,0.0485% (inactive),
COC(C)(C)CC(C)=O,0.187% (inactive),
CC(=O)Nc1ccc(OCCOCCOc2ccc(NC(C)=O)cc2)cc1,-0.565% [at 46 µM] (inactive),
CCCC(=O)CC,0.0957% [at 95.7 µM] (inactive),
N#CC1(N)CCCCC1,-0.0118% [at 95.7 µM] (inactive),

# Assay: qHTS assay to test for compound auto fluorescence at 590 nm (red) in HepG2 cell free culture (AID 720684)
# Conditions: cell-free medium autofluorescence, red 540/590 nm; series mostly up to 91.3 µM; fluorescence, % of Rose Bengal: at the top concentration
# Outline: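 Ex 540 / Em 590 nm read of compound in cell-free MEM (10% FBS). Rose Bengal sodium reference.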
SMILES,"fluorescence, % of Rose Bengal",outcome
CC(=O)OCC(=O)[C@@]1(O)CC[C@H]2[C@@H]3CCC4=CC(=O)C=C[C@]4(C)[C@H]3[C@@H](O)C[C@@]21C,0.535% [at 46 µM] (inactive),
CCCCC(CC)CCC(CC(C)C)OS(=O)(=O)O (stereo not drawn),,inactive
C=C(C)C(=O)OCCCC,-0.0292% [at 95.7 µM] (inactive),
CC(C)C(C)C,-0.368% (inactive),
CC(=O)Oc1ccc(C(C)=O)cc1,0.0969% [at 95.7 µM] (inactive),
CCCCCCCCC1CO1 (stereo not drawn),0.0764% [at 95.7 µM] (inactive),
CC(C)c1cc(C(C)C)cc(C(C)C)c1,-0.296% (inactive),
C=CC(=O)OCC[N+](C)(C)C,0.0074% (inactive),
CN(C)c1cc(NC(=O)CNC(C)(C)C)c(O)c2c1C[C@H]1C[C@H]3[C@H](N(C)C)C(=O)C(C(N)=O)=C(O)[C@@]3(O)C(=O)C1=C2O,-0.0237% [at 46 µM] (inactive),
CC1(C)C(=O)C(C)(C)C1=O,-0.328% (inactive),
CCCCCC(CC)OC(=O)CCCOc1ccc(Cl)cc1Cl (stereo not drawn),-0.177% (inactive),
Cc1ccc2ccccc2n1,0.0653% (inactive),
C=CCON/C(CCC)=C1\C(=O)CC(C)(C)C(C(=O)OC)=C1O,-0.0158% (inactive),
CCCCCCC(O)CO (stereo not drawn),0.0075% (inactive),
Cc1ccc(O)c([N+](=O)[O-])c1,-0.731% [at 95.7 µM] (inactive),
CCCCCC(=O)CC,0.131% [at 95.7 µM] (inactive),
O=C1c2ccccc2C(=O)N1CO,-0.0833% [at 95.7 µM] (inactive),

SMILES,"fluorescence, % of Rose Bengal",outcome
CC(C)C[P+](C)(CC(C)C)CC(C)C,-0.0774% (inactive),
C=COCCCCO,-0.343% (inactive),
O=C(O)Cc1c(Cl)ccc(Cl)c1Cl,0.0048% (inactive),
CCOC(=O)CC,0.0165% (inactive),
O=C1CC2(CCCC2)CC(=O)N1CCNCC1COc2ccccc2O1 (stereo not drawn),-0.0382% [at 46 µM] (inactive),
CCC(=O)OCCOc1ccccc1,-0.0236% (inactive),
CC1=C(O)C(=O)CO1,0.0123% (inactive),
CC[N+](C)(CC)CC,-0.0851% (inactive),
O=C(OOC(=O)c1ccccc1)c1ccccc1,-0.0119% [at 46 µM] (inactive),
CCCCC(CC)COC(=O)CC#N (stereo not drawn),-0.133% (inactive),
O=S(=O)(O)c1cc(I)c(O)c2ncccc12,-0.124% [at 46 µM] (inactive),
Cc1nc2ccc(Cl)cc2[nH]1,-0.19% (inactive),
COC(C)(C)CC(C)=O,-0.0166% (inactive),
CC(=O)Nc1ccc(OCCOCCOc2ccc(NC(C)=O)cc2)cc1,0.255% [at 46 µM] (inactive),
CCCC(=O)CC,0.0894% [at 95.7 µM] (inactive),
N#CC1(N)CCCCC1,-0.0919% [at 95.7 µM] (inactive),

# Assay: qHTS assay to test for compound auto fluorescence at 460 nm (blue) in HepG2 cell free culture (AID 720685)
# Conditions: Cell-free culture medium, blue autofluorescence 405/460 nm; series mostly up to 91.3 µM; fluorescence, % of fluorescent control: at the top concentration
# Outline: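 Cell-free plates of MEM plus 10% FBS received 23 nL compound or DMSO vehicle; blue-channel (405/460 nm) intensity scored against triamterene as reference fluorophore.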
SMILES,"fluorescence, % of fluorescent control",outcome
CC(=O)OCC(=O)[C@@]1(O)CC[C@H]2[C@@H]3CCC4=CC(=O)C=C[C@]4(C)[C@H]3[C@@H](O)C[C@@]21C,0.0112% [at 46 µM] (inactive),
CCCCC(CC)CCC(CC(C)C)OS(=O)(=O)O (stereo not drawn),,inactive
C=C(C)C(=O)OCCCC,-0.231% [at 95.7 µM] (inactive),
CC(C)C(C)C,-0.0112% (inactive),
CC(=O)Oc1ccc(C(C)=O)cc1,0.0184% [at 95.7 µM] (inactive),
CCCCCCCCC1CO1 (stereo not drawn),0.0552% [at 95.7 µM] (inactive),
CC(C)c1cc(C(C)C)cc(C(C)C)c1,0.0483% (inactive),
C=CC(=O)OCC[N+](C)(C)C,0.0635% (inactive),
CN(C)c1cc(NC(=O)CNC(C)(C)C)c(O)c2c1C[C@H]1C[C@H]3[C@H](N(C)C)C(=O)C(C(N)=O)=C(O)[C@@]3(O)C(=O)C1=C2O,0.258% [at 46 µM] (inactive),
CC1(C)C(=O)C(C)(C)C1=O,-0.0466% (inactive),
CCCCCC(CC)OC(=O)CCCOc1ccc(Cl)cc1Cl (stereo not drawn),0.0347% (inactive),
Cc1ccc2ccccc2n1,0.0371% (inactive),
C=CCON/C(CCC)=C1\C(=O)CC(C)(C)C(C(=O)OC)=C1O,-0.036% (inactive),
CCCCCCC(O)CO (stereo not drawn),0.0677% (inactive),
Cc1ccc(O)c([N+](=O)[O-])c1,-0.0759% [at 95.7 µM] (inactive),
CCCCCC(=O)CC,-0.122% [at 95.7 µM] (inactive),
O=C1c2ccccc2C(=O)N1CO,0.185% [at 95.7 µM] (inactive),
CN(C)CCC[C@@]1(c2ccc(F)cc2)OCc2cc(C#N)ccc21,0.0152% [at 46 µM] (inactive),

SMILES,"fluorescence, % of fluorescent control",outcome
CC(C)C[P+](C)(CC(C)C)CC(C)C,-0.0708% (inactive),
C=COCCCCO,-0.164% (inactive),
O=C(O)Cc1c(Cl)ccc(Cl)c1Cl,0.0552% (inactive),
CC(O)C(CO)C(C)O (stereo not drawn),0.0446% [at 95.7 µM] (inactive),
CCOC(=O)CC,-0.0572% (inactive),
O=C1CC2(CCCC2)CC(=O)N1CCNCC1COc2ccccc2O1 (stereo not drawn),0.0647% [at 46 µM] (inactive),
CCC(=O)OCCOc1ccccc1,-0.0518% (inactive),
CC1=C(O)C(=O)CO1,0.55% (inactive),
CC[N+](C)(CC)CC,-0.0035% (inactive),
O=C(OOC(=O)c1ccccc1)c1ccccc1,0.0851% [at 46 µM] (inactive),
CCCCC(CC)COC(=O)CC#N (stereo not drawn),0.0498% (inactive),
O=S(=O)(O)c1cc(I)c(O)c2ncccc12,1.89% [at 46 µM] (inactive),
Cc1nc2ccc(Cl)cc2[nH]1,-0.0402% (inactive),
COC(C)(C)CC(C)=O,0.0062% (inactive),
CC(=O)Nc1ccc(OCCOCCOc2ccc(NC(C)=O)cc2)cc1,0.108% [at 46 µM] (inactive),
CCCC(=O)CC,0.0366% [at 95.7 µM] (inactive),
N#CC1(N)CCCCC1,-0.0243% [at 95.7 µM] (inactive),
